# Results published in PubChem BioAssay (NCI).
# About 79,000 compounds went through this panel and 15% of them were active in at least one assay; those are over-represented in the sample as a whole. Values without a mark were called inactive. Active and inactive are the calls of the source. Cut-off read from the data, not from the text of the source: active = growth inhibition above about 70%; inactive = the rest.
# Assay: NCI Yeast Anticancer Drug Screen. Data for the sgs1 mgt1 strain (AID 161);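 note: 0% = growth of cultures given vehicle only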
# Details: S. cerevisiae sgs1 mgt1 strain, at 50.0 µM, active compounds read high
# Method in brief: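 This yeast growth screen uses a strain with defined DNA-repair lesions; compound-treated growth is compared with vehicle-treated growth.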
row,SMILES,growth inhibition
1,CCOC(=O)Cc1nc2ncncc2[nH]c1=O,-1.8%
2,C/C=C/c1ccc(OCC)c(OC)c1,12.3%
3,O=C(c1ccco1)N(C(=S)N1CCN(c2ccccc2)CC1)c1ccccc1,-35.5%
4,CC(=O)Nc1c(C)ccc([N+](=O)[O-])c1C,-9.7%
5,CC(C)CCCC(C)C1CCC2C3C(O)CC4CCCCC4(C)C3CCC12C (configuration not stated),98% (active)
6,CC(C)CC(=O)c1ccc2ccccc2c1O,6.7%
7,O=C(Cc1nc2sc3c(c2c(=O)[nH]1)CCCC3)Nc1ccccc1,0.05%
8,C[C@@H]1C(=O)CC2(O)[C@@]13C[C@@H](OC(=O)[C@@H]3O)[C@@H](C)[C@@]21COC1=O (some centres not stated),-20.6%
9,O=c1ccn(C2OC(CF)C(O)C2O)c(=O)[nH]1 (configuration not stated),-1.4%
10,N=C(N)n1ncc(Cl)c(Cl)c1=O,33.9%
11,CC(=O)ON(C(=O)c1ccccc1)c1ccccc1,4.3%
12,C#CC(C)(O)c1ccccc1 (configuration not stated),-7.75%
13,CC1(C)[C@H](C(=O)O)N2C(=O)[C@@H](NC(=O)C(c3ccccc3)c3ccccc3)[C@H]2S1=O (some centres not stated),-10.4%
14,COc1cc([N+](=O)[O-])c2ncccc2c1OC,-22.1%
15,CC(=N\N)/C(C)=N/N=C(C)/C(C)=N/N=C(C)/C(C)=N/N=C(C)/C(C)=N/N,4.9%
16,COc1ccc(-c2c3ccccc3c(-c3ccc(OCCCCCBr)cc3)c3ccccc23)cc1,-10.6%
17,CCC(c1ccc(C(C)=O)c(O)c1)C(CC)c1ccc(C(C)=O)c(O)c1 (configuration not stated),22.6%
